# Experimental data: the supplement of paper PMC8728848
# Shown is part of a subset that was picked to be rich in the strongest signals.
# B1: Siglec-E (Mus musculus), Q91Y57 (protein)
# chain: MLLLLLLLLLWGIKGVEGQNPQEVFTLNVERKVVVQEGLCVLVPCNFSYLKKRLTDWTDSDPVHGFWYREGTDRRKDSIVATNNPIRKAVKETRNRFFLLGDPWRNDCSLNIREIRKKDAGLYFFRLERGKTKYNYMWDKMTLVVTALTNTPQILLPETLEAGHPSNLTCSVPWDCGWTAPPIFSWTGTSVSFLSTNTTGSSVLTITPQPQDHGTNLTCQVTLPGTNVSTRMTTRLNVSYAPKNLTVTIYQGADSVSTILKNGSSLPISEGQSLRLICSTDSYPPANLSWSWDNLTLCPSKLSKPGLLELFPVHLKHGGVYTCQAQHALGSQHISLSLSPQSSATLSEMMMGTFVGSGVTALLFLSVCILLLAVRSYRRKPARPAVVAPHPDALKVSVSQNPLVESQADDSSEPLPSILEAAPSSTEEEIHYATLSFHEMKPMNLWGQQDTTTEYSEIKFPQRTAWP
# Tests used:
# Assay in all cases: glycan array binding signal (z-score within array); higher = stronger binding
# Conditions in all cases: glycan notation: IUPAC condensed, linker removed
# [1] = biological target: Fuc(a1-2)Gal(b1-3)[Fuc(a1-4)]GlcNAc(b1-2)Man(a1-3)[Fuc(a1-2)Gal(b1-3)[Fuc(a1-4)]GlcNAc(b1-2)Man(a1-3)]Man(b1-4)GlcNAc(b1-4)GlcNAc
# Method in brief: (§1)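 Arrays were curated from the Consortium for Functional Glycomics database, 3228 in total, and kept only where the protein sequence was available. Binding is expressed as a within-array Z-score. This score was averaged across arrays of the same protein sequence at different concentrations or buffers and across linkers, and negative values can be read as non-binding.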
# [2] = biological target: Fuc(a1-2)Gal(b1-3)[Fuc(a1-4)]GlcNAc(b1-2)Man(a1-3)[Fuc(a1-2)Gal(b1-3)[Fuc(a1-4)]GlcNAc(b1-2)Man(a1-6)]Man(b1-4)GlcNAc(b1-4)[Fuc(a1-6)]GlcNAc(b1-4)[Fuc(a1-6)]GlcNAc
# Method in brief: as §1
# [3] = biological target: Fuc(a1-2)Gal(b1-4)GlcNAc(b1-2)Man(a1-3)[Fuc(a1-2)Gal(b1-4)GlcNAc(b1-2)Man(a1-6)]Man(b1-4)GlcNAc(b1-4)[Fuc(a1-6)]GlcNAc
# Method in brief: as §1
# [4] = biological target: Fuc(a1-2)[Gal(a1-3)]Gal(b1-3)GalNAc
# Method in brief: as §1
# [5] = biological target: Fuc(a1-2)[Gal(a1-3)]Gal(b1-3)GlcNAc(b1-3)GalNAc
# Method in brief: as §1
# [6] = biological target: Fuc(a1-2)[Gal(a1-3)]Gal(b1-4)GlcNAc(b1-2)Man(a1-3)[Fuc(a1-2)[Gal(a1-3)]Gal(b1-4)GlcNAc(b1-2)Man(a1-6)]Man(b1-4)GlcNAc(b1-4)[Fuc(a1-6)]GlcNAc
# Method in brief: as §1
# [7] = biological target: Fuc(a1-2)[Gal(a1-3)]Gal(b1-4)GlcNAc(b1-3)[Fuc(a1-2)[Gal(a1-3)]Gal(b1-4)GlcNAc(b1-6)]GalNAc
# Method in brief: as §1
# [8] = biological target: Fuc(a1-2)[Gal(a1-3)]Gal(b1-4)[Fuc(a1-3)]GlcNAc
# Method in brief: as §1
# [9] = biological target: Fuc(a1-2)[Gal(a1-3)]Gal(b1-4)[Fuc(a1-3)]GlcNAc(b1-3)GalNAc
# Method in brief: as §1
# [10] = biological target: Fuc(a1-2)[GalNAc(a1-3)]Gal(b1-3)GalNAc(b1-3)Gal(a1-4)Gal(b1-4)Glc
# Method in brief: as §1
# [11] = biological target: Fuc(a1-3)[Gal(b1-4)]GlcNAc(b1-2)Man
# Method in brief: as §1
# [12] = biological target: Fuc(a1-4)GlcNAc
# Method in brief: as §1
# [13] = biological target: Gal(a1-3)Gal(b1-4)[Fuc(a1-3)]GlcNAc
# Method in brief: as §1
# [14] = biological target: Gal(a1-3)Gal(b1-4)[Fuc(a1-3)]GlcNAc(b1-2)Man(a1-3)[Gal(a1-3)Gal(b1-4)[Fuc(a1-3)]GlcNAc(b1-2)Man(a1-6)]Man(b1-4)GlcNAc(b1-4)GlcNAc
# Method in brief: as §1
# [15] = biological target: Gal(a1-3)GalNAc
# Method in brief: as §1
# [16] = biological target: Gal(a1-4)Gal(b1-4)GlcNAc(b1-2)Man(a1-3)[Gal(a1-4)Gal(b1-4)GlcNAc(b1-2)Man(a1-6)]Man(b1-4)GlcNAc(b1-4)GlcNAc
# Method in brief: as §1
# [17] = biological target: Gal(a1-6)Glc
# Method in brief: as §1
# [18] = biological target: Gal(b1-3)GalNAc(a1-3)[Fuc(a1-2)]Gal(b1-4)Glc
# Method in brief: as §1
# [19] = biological target: Gal(b1-3)GlcNAc(b1-2)Man
# Method in brief: as §1
# [20] = biological target: Gal(b1-3)GlcNAc(b1-2)[Gal(b1-3)GlcNAc(b1-6)]Man(a1-6)[Gal(b1-3)GlcNAc(b1-2)Man(a1-3)]Man(b1-4)GlcNAc(b1-4)GlcNAc
# Method in brief: as §1
# [21] = biological target: Gal(b1-4)Gal
# Method in brief: as §1
# [22] = biological target: Gal(b1-4)GalNAc(b1-3)[Fuc(a1-2)]Gal(b1-4)GlcNAc
# Method in brief: as §1
# [23] = biological target: Gal(b1-4)GlcNAc(b1-2)[Gal(b1-4)GlcNAc(b1-4)]Man(a1-3)[Gal(b1-4)GlcNAc(b1-2)[Gal(b1-4)GlcNAc(b1-6)]Man(a1-6)]Man(b1-4)GlcNAc(b1-4)GlcNAc
# Method in brief: as §1
# [24] = biological target: Gal(b1-4)GlcNAc(b1-3)Gal(b1-4)GlcNAc(b1-3)Gal(b1-4)GlcNAc(b1-2)Man(a1-3)[Gal(b1-4)GlcNAc(b1-3)Gal(b1-4)GlcNAc(b1-3)Gal(b1-4)GlcNAc(b1-2)Man(a1-6)]Man(b1-4)GlcNAc(b1-4)[Fuc(a1-6)]GlcNAc
# Method in brief: as §1
# [25] = biological target: Gal(b1-4)GlcNAc(b1-3)Gal(b1-4)GlcNAc(b1-3)[Gal(b1-4)GlcNAc(b1-3)Gal(b1-4)GlcNAc(b1-6)]GalNAc
# Method in brief: as §1
# [26] = biological target: Gal3S(b1-4)[Fuc(a1-3)]Glc6S
# Method in brief: as §1
# [27] = biological target: Gal3S4S(b1-4)GlcNAc
# Method in brief: as §1
# [28] = biological target: GalNAc(b1-4)Gal(b1-4)Glc
# Method in brief: as §1
# [29] = biological target: GalNAc4S6S(b1-4)GlcNAc
# Method in brief: as §1
# [30] = biological target: Glc(a1-6)Glc(a1-6)Glc(a1-6)Glc
# Method in brief: as §1
# [31] = biological target: Glc(b1-4)Glc
# Method in brief: as §1
# [32] = biological target: GlcNAc(a1-4)Gal(b1-4)GlcNAc
# Method in brief: as §1
# [33] = biological target: GlcNAc(b1-2)Gal(b1-3)GalNAc
# Method in brief: as §1
# [34] = biological target: GlcNAc(b1-2)Man(a1-3)[GlcNAc(b1-2)Man(a1-6)]Man(b1-4)GlcNAc(b1-4)GlcNAc
# Method in brief: as §1
# [35] = biological target: GlcNAc(b1-3)Gal(b1-4)GlcNAc(b1-3)Gal(b1-4)GlcNAc(b1-2)[GlcNAc(b1-3)Gal(b1-4)GlcNAc(b1-3)Gal(b1-4)GlcNAc(b1-6)]Man(a1-6)[GlcNAc(b1-3)Gal(b1-4)GlcNAc(b1-3)Gal(b1-4)GlcNAc(b1-2)Man(a1-3)]Man(b1-4)GlcNAc(b1-4)[Fuc(a1-6)]GlcNAc
# Method in brief: as §1
# [36] = biological target: GlcNAc(b1-3)[GlcNAc(b1-6)]GalNAc
# Method in brief: as §1
# [37] = biological target: Man(a1-2)Man(a1-3)[Man(a1-6)]Man(a1-6)[Man(a1-2)Man(a1-3)]Man(b1-4)GlcNAc(b1-4)GlcNAc
# Method in brief: as §1
# [38] = biological target: MurNAc(b1-4)GlcNAc
# Method in brief: as §1
# [39] = biological target: Neu5Ac(a2-3)Gal
# Method in brief: as §1
# [40] = biological target: Neu5Ac(a2-3)Gal(b1-3)GalNAc(b1-4)[Neu5Ac(a2-8)Neu5Ac(a2-3)]Gal(b1-4)Glc
# Method in brief: as §1
# [41] = biological target: Neu5Ac(a2-3)Gal(b1-3)GlcNAc(b1-2)Man(a1-3)[Neu5Ac(a2-3)Gal(b1-3)GlcNAc(b1-2)Man(a1-6)]Man(b1-4)GlcNAc(b1-4)GlcNAc
# Method in brief: as §1
# [42] = biological target: Neu5Ac(a2-3)Gal(b1-3)GlcNAc(b1-3)GalNAc
# Method in brief: as §1
# [43] = biological target: Neu5Ac(a2-3)Gal(b1-3)[Fuc(a1-4)]GlcNAc(b1-3)Gal(b1-4)[Fuc(a1-3)]GlcNAc
# Method in brief: as §1
# [44] = biological target: Neu5Ac(a2-3)Gal(b1-4)Glc
# Method in brief: as §1
# [45] = biological target: Neu5Ac(a2-3)Gal(b1-4)GlcNAc(b1-3)Gal(b1-4)GlcNAc(b1-3)[Neu5Ac(a2-3)Gal(b1-4)GlcNAc(b1-3)Gal(b1-4)GlcNAc(b1-6)]GalNAc
# Method in brief: as §1
# [46] = biological target: Neu5Ac(a2-3)Gal(b1-4)[Fuc(a1-3)]GlcNAc(b1-3)Gal(b1-4)[Fuc(a1-3)]GlcNAc(b1-3)Gal(b1-4)[Fuc(a1-3)]GlcNAc
# Method in brief: as §1
# [47] = biological target: Neu5Ac(a2-3)Gal6S(b1-4)GlcNAc
# Method in brief: as §1
# [48] = biological target: Neu5Ac(a2-3)[GalNAc(b1-4)]Gal(b1-4)Glc
# Method in brief: as §1
# [49] = biological target: Neu5Ac(a2-3)[GalNAc(b1-4)]Gal(b1-4)GlcNAc(b1-3)GalNAc
# Method in brief: as §1
# [50] = biological target: Neu5Ac(a2-6)Gal(b1-4)GlcNAc(b1-2)Man(a1-3)Man(b1-4)GlcNAc(b1-4)GlcNAc
# Method in brief: as §1
# [51] = biological target: Neu5Ac(a2-6)GalNAc
# Method in brief: as §1
# [52] = biological target: Neu5Ac(a2-8)Neu5Ac(a2-3)Gal(b1-3)GalNAc(b1-4)[Neu5Ac(a2-8)Neu5Ac(a2-3)]Gal(b1-4)Glc
# Method in brief: as §1
# [53] = biological target: Neu5Gc(a2-3)Gal(b1-3)[Fuc(a1-4)]GlcNAc
# Method in brief: as §1
binder,measurement,setting,value
B1,glycan array binding signal (z-score),[1],3.48
same,glycan array binding signal (z-score),[2],0.284
same,glycan array binding signal (z-score),[3],3.46
same,glycan array binding signal (z-score),[4],0.178
same,glycan array binding signal (z-score),[5],5.32
same,glycan array binding signal (z-score),[6],3.5
same,glycan array binding signal (z-score),[7],5.58
same,glycan array binding signal (z-score),[8],0.611
same,glycan array binding signal (z-score),[9],-0.176
same,glycan array binding signal (z-score),[10],-0.363
same,glycan array binding signal (z-score),[11],-0.35
same,glycan array binding signal (z-score),[12],4.01
same,glycan array binding signal (z-score),[13],-0.381
same,glycan array binding signal (z-score),[14],6.54
same,glycan array binding signal (z-score),[15],-0.309
same,glycan array binding signal (z-score),[16],4.23
same,glycan array binding signal (z-score),[17],0.863
same,glycan array binding signal (z-score),[18],-0.496
same,glycan array binding signal (z-score),[19],-0.592
same,glycan array binding signal (z-score),[20],1.66
same,glycan array binding signal (z-score),[21],3.25
same,glycan array binding signal (z-score),[22],-0.625
same,glycan array binding signal (z-score),[23],-0.667
same,glycan array binding signal (z-score),[24],-0.527
same,glycan array binding signal (z-score),[25],-0.06
same,glycan array binding signal (z-score),[26],0.707
same,glycan array binding signal (z-score),[27],-0.239
same,glycan array binding signal (z-score),[28],4.05
same,glycan array binding signal (z-score),[29],-0.147
same,glycan array binding signal (z-score),[30],1.1
same,glycan array binding signal (z-score),[31],-0.196
same,glycan array binding signal (z-score),[32],-0.41
same,glycan array binding signal (z-score),[33],-0.364
same,glycan array binding signal (z-score),[34],-0.12
same,glycan array binding signal (z-score),[35],-0.336
same,glycan array binding signal (z-score),[36],-0.05
same,glycan array binding signal (z-score),[37],-0.61
same,glycan array binding signal (z-score),[38],-0.464
same,glycan array binding signal (z-score),[39],-0.19
same,glycan array binding signal (z-score),[40],0.68
same,glycan array binding signal (z-score),[41],6.41
same,glycan array binding signal (z-score),[42],-0.226
same,glycan array binding signal (z-score),[43],-0.475
same,glycan array binding signal (z-score),[44],3.95
same,glycan array binding signal (z-score),[45],-0.335
same,glycan array binding signal (z-score),[46],-0.568
same,glycan array binding signal (z-score),[47],-0.532
same,glycan array binding signal (z-score),[48],-0.34
same,glycan array binding signal (z-score),[49],-0.355
same,glycan array binding signal (z-score),[50],-0.181
same,glycan array binding signal (z-score),[51],-0.32
same,glycan array binding signal (z-score),[52],0.342
same,glycan array binding signal (z-score),[53],0.48
